This is a sample that favours compounds with a hit; in the whole collection about 2.9% have one here.
MEKK2wt PB1 HTS – raises or lowers MEK5 binding to wildtype human MEKK2 PB1 domain; bead flow cytometry, Alexa488-MEK5 binding to MEKK2 WT; actives lie on both sides; binding response (% of control), % at 10 µM; actives 1.1% (n = 290,000); AID 1531; in the data active = binding response below about 67% or above about 130%
Beta2AR agonist – human beta-2 adrenergic receptor agonism by FAP; Am2.2-beta2AR cells, FAP receptor internalization, flow cytometry; P07550; actives 0.43% (n = 340,000); AID 504454; response, % (test concentration not listed);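 active = response above a set limit, near 3 SD of response in nonfluorescent compounds, cut at about 42% in these data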
MEKK3 PB1 HTS – MEKK3-MEK5 PB1 interaction, increase or decrease. Q99759. bead-based flow cytometry, Alexa488-MEK5 binding to MEKK3; actives lie on both sides; 0 = blocked by unlabeled MEK5, 100 = vehicle. binding response (% of control), % at 10 µM. actives 1.4% (n = 290,000). AID 1529;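 active = binding response more than 3 SD above or below the average of its plate-row segment, actives on both sides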;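 also: Alexa488 bead fluorescence after subtracting the streptavidin-only scavenger bead signal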
MEKK2mut PB1 HTS – signal of MEK5 binding to mutant human MEKK2 PB1 domain; bead flow cytometry, Alexa488-MEK5 binding to MEKK2 mutant; percent response, % at 10 µM; actives 0.35% (n = 290,000); AID 1530; in the data active = percent response above about 24%, passing the limit was not always enough
GRK2 aptamer HTS – blocks RNA aptamer binding to human GRK2; P25098; actives 0.59% (n = 330,000); bead flow cytometry, FAM-aptamer displacement from GRK2; inhibition of aptamer binding, % at 10 µM; AID 488847;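 active = inhibition of aptamer binding above 40%, roughly 3 SD of noise, on plates passing a quality check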;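 also: median bead fluorescence of bound FAM aptamer so fluorescent compounds give negative values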
Target sequence (P25098 whole entry, looked up): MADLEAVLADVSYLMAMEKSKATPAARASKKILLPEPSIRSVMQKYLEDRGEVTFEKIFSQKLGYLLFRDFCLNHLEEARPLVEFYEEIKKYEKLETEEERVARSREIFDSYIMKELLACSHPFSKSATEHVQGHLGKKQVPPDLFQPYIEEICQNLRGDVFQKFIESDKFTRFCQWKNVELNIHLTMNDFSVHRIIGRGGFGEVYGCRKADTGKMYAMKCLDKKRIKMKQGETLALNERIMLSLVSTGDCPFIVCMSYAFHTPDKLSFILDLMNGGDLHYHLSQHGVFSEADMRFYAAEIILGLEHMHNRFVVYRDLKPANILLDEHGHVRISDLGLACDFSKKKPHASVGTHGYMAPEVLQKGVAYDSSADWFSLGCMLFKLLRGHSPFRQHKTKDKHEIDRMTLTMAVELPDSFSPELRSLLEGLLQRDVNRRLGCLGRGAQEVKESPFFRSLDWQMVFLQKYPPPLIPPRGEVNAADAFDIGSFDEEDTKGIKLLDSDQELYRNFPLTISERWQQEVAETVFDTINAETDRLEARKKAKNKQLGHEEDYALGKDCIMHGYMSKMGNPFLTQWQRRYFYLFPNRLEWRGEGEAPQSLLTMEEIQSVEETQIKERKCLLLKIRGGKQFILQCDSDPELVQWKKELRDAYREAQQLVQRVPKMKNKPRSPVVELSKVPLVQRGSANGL
GRK2 CP1 – confirmation of human GRK2 inhibitors displacing RNA aptamer; aptamer displacement, % at 10 µM; shares compounds with GRK2 aptamer HTS; AID 504451; bead-bound GRK2, FAM-aptamer displacement, flow cytometry; actives 4% (n = 2,000);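 active = aptamer displacement above 40%, near three times the noise of non-fluorescent compounds, on plates passing quality checks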;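 also: negative values mostly reflect intrinsic compound fluorescence rather than true enhancement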
FAM quench CP1 – quenches fluorescent RNA aptamer, GRK2 hit artifact; shares compounds with GRK2 aptamer HTS; Carboxyfluorescein RNA aptamer on beads, flow cytometry quenching; stronger effect = lower value; fluorescence response (% of DMSO), % at 10 µM; 2,000 tested, under 10 active;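 active = compounds that quench the bead-bound fluorescent RNA probe, cutting fluorescence to under half of the solvent control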;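 also: counterscreen run without GRK2 so only probe quenching by compound is measured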
GRK2 CP2 – confirmation of human GRK2 inhibitors binding RNA aptamer site; shares compounds with GRK2 aptamer HTS; bead-bound GRK2, FAM-aptamer displacement, flow cytometry; inhibition of aptamer binding, % at 10 µM; 360 tested, under 10 active; AID 504782;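 active = inhibition of aptamer binding above 40%, about triple the noise seen with nonglowing compounds, on plates passing quality control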;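 also: negative values mostly come from compounds that fluoresce themselves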
FAM quench SP – counter-screen for GRK2 binding hits: quenchers of fluorescent RNA aptamer | shares compounds with GRK2 aptamer HTS | carboxyfluorescein RNA aptamer beads, flow cytometry quenching; stronger effect = lower value | fluorescence response vs DMSO, % at 10 µM | 360 tested, under 10 active;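 active = response vs DMSO under 50%, meaning signal dropped by over half, treated as fluorescence quencher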;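 also: labelled aptamer on streptavidin beads without GRK2 as a quench counter-screen; 100% = bead fluorescence of DMSO wells and lower means quenching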
Starred values were filed as active, the others as inactive; . = no result shown.

SMILES	MEKK2wt PB1 HTS	Beta2AR agonist	MEKK3 PB1 HTS	MEKK2mut PB1 HTS	GRK2 aptamer HTS	GRK2 CP1	FAM quench CP1	others
Nc1ccc(CCNc2ncnc3c2ncn3[C@@H]2O[C@H](CO)[C@@H](O)[C@H]2O)cc1	115	0	110	6	0	0	103
C=CCn1c(SCC(=O)c2ccc(O)c(O)c2)nnc1-c1cccc(OC)c1	.	-3	.	.	2	.	.
O=C1NC(=O)/C(=C\c2ccc(O)cc2O)S1	82	1	86	-14	76*	3	102
COc1cccc(NC(=O)C(C)NS(=O)(=O)c2ccc(Br)cc2)c1 (configuration not stated)	110	3	104	9	41*	.	.	GRK2 CP2=-10;FAM quench SP=99
O=C(NCC1CCCO1)c1cn(Cc2ccccc2)nc1-c1ccccc1 (configuration not stated)	.	-13	.	.	5	.	.
NS(=O)(=O)c1ccc(CNC(=O)CCSCCC(=O)NCc2ccc(S(N)(=O)=O)cc2)cc1	106	-1	106	0	0	.	.
CCOC(=O)c1ccc(N2C(=O)C3CCCN3C2=S)cc1 (configuration not stated)	.	-1	.	.	42*	.	.	GRK2 CP2=-2;FAM quench SP=103
O=C(Nc1ccncc1)Nc1cccc(C(F)(F)F)c1	101	-3	100	-3	0	.	.
Cc1c(NC(=O)c2cccs2)cccc1[N+](=O)[O-]	104	14	82	4	0	.	.
COc1cccc(-c2cc(C(=O)Nc3ccc(OC)c(OC)c3)no2)c1	108	-1	104	2	98*	3	99
CCN(CC)CCNC(=O)c1ccc(NC(=O)c2ccccc2-c2ccc(C(F)(F)F)cc2)cc1	122	21	106	8	0	.	.
Cc1cc(-c2nn(-c3ccccc3F)cc2CN2CCC(C(N)=O)CC2)c(C)s1	114	-3	99	7	0	.	.
C=CCOc1c(CNC2CCCC2)cc(Cl)cc1OC	98	1	99	-1	87*	-2	102
COc1cccc(N2CCN(S(=O)(=O)c3ccc(-n4cnnn4)cc3)CC2)c1	106	-7	101	6	1	.	.
O=[N+]([O-])c1cc(S(=O)(=O)N2CCOCC2)ccc1OCc1cccc(Cl)c1	.	-1	.	.	0	.	.
O=C(NC1CC1)c1cccc2c1C(=O)c1ccc(N3CCC(Cc4ccccc4)CC3)cc1S2(=O)=O	.	-40	.	.	73*	.	.	GRK2 CP2=-20;FAM quench SP=101
COc1ccc([C@@H]2CC(=O)c3c(O)cc(O[C@@H]4O[C@H](CO[C@@H]5O[C@@H](C)[C@H](O)[C@@H](O)[C@H]5O)[C@@H](O)[C@H](O)[C@H]4O)cc3O2)cc1O	105	-3	102	7	56*	9	111
COC(=O)/C=C1\N/C(=N/c2nc(C)c3cc(OC)ccc3n2)NC1=O	110	5	107	2	55*	12	97
CCc1ccc(/C(C)=N/NC(=O)CNC(=O)/C=C/c2ccco2)cc1	.	12	.	.	42*	12	91
Cc1cc(C)c(CN2CCN(C(=O)Cn3cnc4c(OCc5ccccc5)ncnc43)CC2)c(C)c1	.	10	.	.	17	.	.
O=C(CSc1ccccc1C(=O)O)NC1CCCCCC1	91	1	91	-11	3	.	.
Cc1ccc(N2C(=O)N(CC(=O)Nc3ccc(F)c(F)c3)C(=O)C2C)cc1 (configuration not stated)	.	4	.	.	100*	3	98
CC(C)C[C@H](NC(=O)OC(C)(C)C)C(=O)N1CCC(C(=O)O)CC1	.	-4	.	.	65*	0	101
COc1ccc(C2=NO[C@@H]3C(=O)N(c4ccc(C)cc4C)C(=O)[C@H]23)cc1OC	106	2	113	2	0	.	.	GRK2 CP2=-3;FAM quench SP=104
CCC(C)(C)NC(=O)c1ccc2c(c1)S(=O)(=O)c1ccccc1C2=O	100	2	102	7	54*	-1	99
SMILES	MEKK2wt PB1 HTS	Beta2AR agonist	MEKK3 PB1 HTS	MEKK2mut PB1 HTS	GRK2 aptamer HTS	GRK2 CP1	FAM quench CP1	others
O=C(O)Cn1nnc(-c2cccs2)n1	.	4	.	.	89*	-2	100
COC(=O)/C=C1/C(=O)N/C(=N\c2nc(C)cc(C)n2)N1c1ccc(OC)cc1	116	-4	98	11	0	.	.
Cc1nnc(NC(=O)c2ccc(Br)o2)s1	111	2	104	6	85*	-2	105
O=C(CN(Cc1ccc(F)cc1)C(=O)CCC(=O)Nc1ccccn1)NCc1ccco1	86	-5	79	-13	100*	5	105
CC1CC(C)CN(CCCNC(=O)C2CCCN(S(=O)(=O)N3CC(C)CC(C)C3)C2)C1 (configuration not stated)	104	-1	98	2	0	.	.
O=C(O)c1ccc(N2CCCC2=O)cc1	102	-6	101	-1	52*	2	91
CN(C(=O)c1cccc(C#N)c1)c1nnc(-c2ccncc2)s1	103	0	101	3	.	0	107
O=C(CCS(=O)(=O)c1ccc(Br)cc1)Nc1ccc(Cl)cc1F	100	-8	98	-1	0	.	.
COc1ccc(OC)c(NC(=O)CSc2nc3c(c(=O)n(C)c(=O)n3C)n2C)c1	97	7	100	3	74*	-3	93
CC(=O)Nc1ccc(N2CCN(c3ccc(F)cc3)CC2)cc1	108	1	107	11	11	-1	103
O=[N+]([O-])c1ccccc1/C=N/Nc1nc(N2CCCC2)nc(N2CCCC2)n1	96	-1	93	-1	59*	0	91
c1ccc(C[C@H]2CN=C(Nc3ccccc3)N2CCC2CCCC2)cc1	.	2	.	.	68*	-4	99
O=c1[nH]c(CN2CCN(c3ccccc3)CC2)nc2ccccc12	105	-5	102	8	0	.	.	GRK2 CP2=10;FAM quench SP=101
COCCn1c(=NC(=O)c2cccs2)sc2cc(NC(C)=O)ccc21	108	-15	106	14	1	.	.
CC[C@H](C)[C@@H](C(=O)NCCCCCCCCCCC(=O)N1CCNCC1)n1cc(CCCCCN)nn1	.	-2	.	.	0	.	.
Cc1ccc2nc(SCC(=O)Nc3ccc4c(c3)OCCO4)[nH]c2c1	106	-7	106	5	1	.	.	GRK2 CP2=19;FAM quench SP=101
COc1ccc(C)cc1N1CC(C(=O)Nc2ccccc2N2CCCCC2)CC1=O (configuration not stated)	.	-6	.	.	78*	-2	97

High-throughput results from PubChem.
